Several values for one entry are separate records, joined by “and”; a condition that tells them apart may be missing. Equal values may be shown once. The panel holds about 79,000 compounds, 15% with a hit somewhere; the sample as a whole holds those more often. More than one record can exist for a structure, and the calls need not agree. Activity calls are given as the source filed them. Cut-off read from the data, not from the text of the source: active = growth inhibition above about 70%; inactive = the rest.
Legend:
[1] = NCI Yeast Anticancer Drug Screen. Data for the sgs1 mgt1 strain (AID 161);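 note: 0% = growth of cultures given vehicle only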; details: S. cerevisiae sgs1 mgt1 strain, stronger effect = higher value
Summary of the method: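 Percent growth inhibition was derived by comparing compound-exposed mutant yeast with vehicle-exposed cultures. The strain carries alterations in DNA damage repair.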

[2] = NCI Yeast Anticancer Drug Screen. Data for the CLN2oe strain (AID 163);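 note: 0% = growth of vehicle-only control cultures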; details: S. cerevisiae CLN2oe strain, stronger effect = higher value
Summary of the method: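 Compounds are applied to yeast harbouring a defined cell-cycle control change; reduced growth compared with vehicle-treated controls gives the value.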

[3] = NCI Yeast Anticancer Drug Screen. Data for the cln2 rad14 strain (AID 165);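 note: 0% = growth equal to vehicle treated cultures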; details: S. cerevisiae cln2 rad14 strain, stronger effect = higher value
Summary of the method: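 Readout is yeast growth inhibition versus vehicle-treated controls, using a strain with cln2 and rad14 alterations exposed to compound.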

[4] = NCI Yeast Anticancer Drug Screen. Data for the bub3 strain (AID 167); details: S. cerevisiae bub3 mutant strain, stronger effect = higher value
Summary of the method: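 Screening used yeast with an engineered genetic alteration affecting cell cycle control. Compound-exposed cultures were compared with vehicle cultures, and reduced growth was taken as inhibition.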

[5] = NCI Yeast Anticancer Drug Screen. Data for the wt2 strain (AID 169);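 note: 0% = growth of vehicle-treated yeast cultures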; details: S. cerevisiae wt2 strain growth inhibition, stronger effect = higher value
Summary of the method: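 Against vehicle-treated controls, the growth of yeast exposed to each compound was compared, and the inhibition was recorded.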

[6] = NCI Yeast Anticancer Drug Screen. Data for the mlh1 strain (AID 171);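 note: 0% = growth of vehicle-treated control cultures of the same strain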; details: S. cerevisiae mlh1 strain growth inhibition, stronger effect = higher value
Summary of the method: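 Measured: yeast growth. Reference: vehicle-treated controls. Organism: strain with a defined alteration affecting DNA damage repair or cell cycle control, treated with compound.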

[7] = NCI Yeast Anticancer Drug Screen. Data for the sgs1 strain (AID 173);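 note: 0% = growth of vehicle-only control cultures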; details: S. cerevisiae sgs1 mutant, stronger effect = higher value
Summary of the method: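 Each compound was added to cultures of the altered yeast strain. Growth was recorded, and inhibition was derived by comparison with vehicle controls.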

[8] = NCI Yeast Anticancer Drug Screen. Data for the mlh1 rad18 strain (AID 175); details: S. cerevisiae mlh1 rad18 strain growth inhibition, stronger effect = higher value
Summary of the method: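 Genetically defined yeast (DNA repair-deficient) exposed to compounds; growth inhibition determined relative to vehicle.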

[9] = NCI Yeast Anticancer Drug Screen. Data for the rad18 strain (AID 177); details: S. cerevisiae rad18 mutant growth inhibition, stronger effect = higher value
Summary of the method: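 Vehicle-treated cultures served as the baseline for scoring compound-induced growth inhibition in DNA-repair-mutant yeast.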

[10] = at 5.0 µM (retest, dose inferred, filed as 0.5)
[11] = at 50.0 µM (retest, dose inferred, filed as 5.0)

Measured: growth inhibition

COc1ccc(C(=O)C(CN(C)C)CN(C)C)cc1
active: [4]; at 100.0 µM 74% | [5]; at 100.0 µM 79% | [6]; at 100.0 µM 74% | [7]; at 100.0 µM 78%
0.15% (inactive) and 75.1% (active): [4]; at 50.0 µM
92% (active) and 27% (inactive): [8]; [11]
inactive: [1]; [10] 34% and 14% | [1]; [11] 59% and 35% | [1]; at 50.0 µM 32.8% and 61.8% | [2]; at 1.2 µM 15% | [2]; at 3.7 µM 12% | [2]; at 11.0 µM 6% | [2]; at 33.0 µM 33% | [2]; at 100.0 µM 46% | [3]; [10] 11% and 20% | [3]; [11] 31% and 36% | [3]; at 50.0 µM 21.6% and 30.7% | [4]; at 1.2 µM -18% | [4]; at 3.7 µM -5% | [4]; [10] 21% and 19% | [4]; at 11.0 µM -2% | [4]; at 33.0 µM 11% | [4]; [11] 51% and 33% | [5]; at 1.2 µM 12% | [5]; at 3.7 µM 1% | [5]; at 11.0 µM 4% | [5]; at 33.0 µM 36% | [6]; at 1.2 µM -32% | [6]; at 3.7 µM -15% | [6]; at 11.0 µM -13% | [6]; at 33.0 µM 4% | [7]; at 1.2 µM -7% | [7]; at 3.7 µM 29% | [7]; at 11.0 µM 26% | [7]; at 33.0 µM 32% | [8]; [10] 57% and 12% | [8]; at 50.0 µM 8.1% and 64.3% | [9]; at 1.2 µM -3% | [9]; at 3.7 µM -8% | [9]; at 11.0 µM -23% | [9]; at 33.0 µM -3% | [9]; at 100.0 µM 66%
